Measured values as given in PubChem BioAssay (EPA / NIEHS).
Calls of active or inactive are those of the source. Rule for the calls: active = hit-call score of the fitted dose curve at least 0.9, where 1 is the maximum; inactive = score below 0.9.

What was measured:
Settings in all cases: mRNA level, 48 h; actives raise or lower the signal
[1] = read-out: CYP4A11 (gene 1579); assay: LTEA_HepaRG_CYP4A11: Life Technologies and Expression Analysis (LTEA) Assay for CYP4A11 using HepaRG (AID 2283486)
Method in brief: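 HepaRG, 48 h chem exposure, 8 conc (100 uM top, half-log), 0.5% DMSO vehicle; qRT-PCR readout, housekeeping-gene normalized; bidirectional curve fit vs DMSO baseline.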

[2] = read-out: Cytochrome P450 3A4 (Homo sapiens) (UniProt P08684); assay: LTEA_HepaRG_CYP3A4: Life Technologies and Expression Analysis (LTEA) Assay for CYP3A4 using HepaRG (AID 2283487)
Method in brief: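 Differentiated HepaRG cells in serum-free induction medium exposed in duplicate for 48 h to 8 half-log concentrations up to 100 uM in 0.5% DMSO. CYP3A4 mRNA measured by qRT-PCR normalized to ACTB, GAPDH and POLR2A; bidirectional fit versus DMSO.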

[3] = read-out: DNA damage-inducible transcript 3 (DDIT3), DDIT3 (gene 1649); assay: LTEA_HepaRG_DDIT3: Life Technologies and Expression Analysis (LTEA) Assay for DNA damage-inducible transcript 3 (DDIT3) using HepaRG (AID 2283488)
Method in brief: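 Differentiated human HepaRG cells in serum-free induction medium were exposed in duplicate for 48 h to 8 concentrations (top 100 uM, half-log steps, 0.5% DMSO). DDIT3 mRNA measured by TaqMan qRT-PCR, normalized to ACTB/GAPDH/POLR2A; bidirectional fit versus DMSO.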

[4] = read-out: Pro-epidermal growth factor (Homo sapiens) (UniProt P01133); assay: LTEA_HepaRG_EGF: Life Technologies and Expression Analysis (LTEA) Assay for Epidermal growth factor (EGF) using HepaRG (AID 2283489)
Method in brief: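 HepaRG, 48 h dosing, 100 uM top, half-log x8, 0.5% DMSO. Readout: TaqMan qRT-PCR (Fluidigm array), housekeeping-normalized. Gain or loss of signal fit vs DMSO.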

[5] = read-out: Early growth response protein 1 (EGR1) transcription factor, EGR1 (gene 1958); assay: LTEA_HepaRG_EGR1: Life Technologies and Expression Analysis (LTEA) Assay for Early growth response protein 1 (EGR1) transcription factor using HepaRG (AID 2283490)
Method in brief: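 Differentiated HepaRG cells in serum-free induction medium exposed 48 hours, duplicate, to 8 half-log concentrations up to 100 uM in 0.5% DMSO. EGR1 mRNA measured by TaqMan qRT-PCR, normalized to ACTB, GAPDH, POLR2A; bidirectional fit versus DMSO.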

[6] = read-out: Ezrin (EZR), EZR (gene 7430); assay: LTEA_HepaRG_EZR: Life Technologies and Expression Analysis (LTEA) Assay for Ezrin (EZR) using HepaRG (AID 2283491)
Method in brief: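 Differentiated human HepaRG cells, 48 h after plating, were exposed in serum-free induction medium for 48 hours to eight half-log concentrations up to 100 uM in 0.5% DMSO. EZR mRNA was measured by TaqMan qRT-PCR, normalized to ACTB, GAPDH and POLR2A, and fitted bidirectionally against DMSO.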

[7] = read-out: Cytochrome P450 3A7 (Homo sapiens) (UniProt P24462); assay: LTEA_HepaRG_CYP3A7: Life Technologies and Expression Analysis (LTEA) Assay for CYP3A7 using HepaRG (AID 2283492)
Method in brief: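 Human HepaRG liver cells, 48 h post-plating, switched to serum-free induction medium and exposed in duplicate for 48 h. Dosing: 100 uM top, half-log dilutions, 8 points, 0.5% DMSO vehicle. Read-out: CYP3A7 mRNA, gain or loss fitted against DMSO baseline.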

[8] = read-out: CYP3A5 (gene 1577); assay: LTEA_HepaRG_CYP3A5: Life Technologies and Expression Analysis (LTEA) Assay for CYP3A5 using HepaRG (AID 2283493)
Method in brief: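 Differentiated HepaRG cells in serum-free induction medium were dosed 48 h with test chemicals (8-point half-log series, top 100 uM, 0.5% DMSO, duplicate). CYP3A5 mRNA measured by qRT-PCR, normalized to ACTB, GAPDH, POLR2A; bidirectional fit versus DMSO.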

[9] = read-out: Fatty Acid-Binding Protein 1 (FABP1), FABP1 (gene 2168); assay: LTEA_HepaRG_FABP1: Life Technologies and Expression Analysis (LTEA) Assay for Fatty Acid-Binding Protein 1 (FABP1) using HepaRG (AID 2283494)
Method in brief: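 Differentiated human HepaRG cells exposed 48 h in serum-free induction medium to eight half-log concentrations up to 100 uM (0.5% DMSO), duplicate. FABP1 mRNA by qRT-PCR, normalised to ACTB, GAPDH, POLR2A; bidirectional fitting against DMSO.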

[10] = read-out: Cytochrome P450 4A22 (Homo sapiens) (UniProt Q5TCH4); assay: LTEA_HepaRG_CYP4A22: Life Technologies and Expression Analysis (LTEA) Assay for Cytochrome P450 4A22 (CYP4A22) using HepaRG (AID 2283495)
Method in brief: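 Readout is CYP4A22 transcript induction or loss, quantified by qRT-PCR and normalized to ACTB, GAPDH and POLR2A. Human HepaRG cells receive test chemicals for 48 h at eight half-log concentrations from 100 uM in 0.5% DMSO.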

[11] = read-out: Cytochrome P450 7A1 (Homo sapiens) (UniProt P22680); assay: LTEA_HepaRG_CYP7A1: Life Technologies and Expression Analysis (LTEA) Assay for Cytochrome P450 7A1 (CYP7A1) using HepaRG (AID 2283496)
Method in brief: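 Gene expression endpoint in human HepaRG liver cells treated for 48 h with test chemicals (up to 100 uM, 0.5% DMSO). Values come from bidirectional concentration-response fitting versus DMSO.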

[12] = read-out: Glutathione S-Transferase (GSTA2), GSTA2 (gene 2939); assay: LTEA_HepaRG_GSTA2: Life Technologies and Expression Analysis (LTEA) Assay for Glutathione S-Transferase (GSTA2) using HepaRG (AID 2283497)
Method in brief: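 Differentiated human HepaRG cells were exposed in duplicate for 48 h in serum-free induction medium, 8 points from 100 uM top in half-log steps, 0.5% DMSO. GSTA2 mRNA was measured by TaqMan qRT-PCR, normalized to ACTB, GAPDH and POLR2A; bidirectional fit versus DMSO.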

[13] = read-out: Glutamate-cysteine ligase catalytic (GCLC), GCLC (gene 2729); assay: LTEA_HepaRG_GCLC: Life Technologies and Expression Analysis (LTEA) Assay for Glutamate-cysteine ligase catalytic (GCLC) using HepaRG (AID 2283498)
Method in brief: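 Differentiated HepaRG cells exposed 48 h in serum-free induction medium, eight-point half-log series topping at 100 uM in 0.5% DMSO, duplicates. GCLC mRNA by qRT-PCR normalized to ACTB, GAPDH and POLR2A, fitted bidirectionally versus DMSO.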

[14] = read-out: growth arrest and DNA damage 45 (GADD45G), GADD45G (gene 10912); assay: LTEA_HepaRG_GADD45G: Life Technologies and Expression Analysis (LTEA) Assay for growth arrest and DNA damage 45 (GADD45G) using HepaRG (AID 2283499)
Method in brief: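 Gain or loss of GADD45G mRNA, quantified by TaqMan qRT-PCR against three housekeeping genes, is fitted in both directions relative to 0.5% DMSO. Human HepaRG cultures receive test chemical for 48 h at up to 100 uM.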

[15] = read-out: Glutamate-cysteine ligase regulatory (GCLM), GCLM (gene 2730); assay: LTEA_HepaRG_GCLM: Life Technologies and Expression Analysis (LTEA) Assay for Glutamate-cysteine ligase regulatory (GCLM) using HepaRG (AID 2283500)
Method in brief: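 Differentiated human HepaRG cells exposed 48 h in serum-free induction medium to 8-point half-log concentrations (top 100 uM, 0.5% DMSO), in duplicate. GCLM mRNA quantified by qRT-PCR, normalized to ACTB, GAPDH, POLR2A; bidirectional fitting versus DMSO.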

[16] = read-out: Glutathione S-transferase M3 (GSTM3), GSTM3 (gene 2947); assay: LTEA_HepaRG_GSTM3: Life Technologies and Expression Analysis (LTEA) Assay for Glutathione S-transferase M3 (GSTM3) using HepaRG (AID 2283501)
Method in brief: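 HepaRG, plated 48 h, then serum-free induction medium; test chemical 48 h, duplicate; 100 uM top, half-log x8, 0.5% DMSO. Read-out: GSTM3 mRNA (TaqMan qRT-PCR, Fluidigm array). Bidirectional fit vs DMSO.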

[17] = read-out: Heat shock 70 kDa protein 1 (HSPA1A), gene 3303; assay: LTEA_HepaRG_HSPA1A: Life Technologies and Expression Analysis (LTEA) Assay for Heat shock 70 kDa protein 1 (HSPA1A) using HepaRG (AID 2283502)
Method in brief: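 Differentiated human HepaRG cells in serum-free induction medium were exposed in duplicate for 48 h to eight concentrations (top 100 uM, half-log steps, 0.5% DMSO). HSPA1A mRNA was quantified by qRT-PCR, normalized to ACTB, GAPDH and POLR2A, and fitted bidirectionally against DMSO.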

[18] = read-out: Hypoxia-inducible factor 1-alpha (Homo sapiens) (UniProt Q16665); assay: LTEA_HepaRG_HIF1A: Life Technologies and Expression Analysis (LTEA) Assay for Hypoxia-inducible factor 1 (HIF1A) Trancription factor using HepaRG (AID 2283503)
Method in brief: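 HepaRG, 48 h exposure, 8-pt half-log series from 100 uM, 0.5% DMSO vehicle, duplicates. Readout: HIF1A transcript by qRT-PCR (Fluidigm array), housekeeping-normalised. Bidirectional curve fit vs DMSO baseline.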

[19] = read-out: 3-Hydroxy-3-Methylglutaryl-CoA Synthase 2 (HMGCS2), HMGCS2 (gene 3158); assay: LTEA_HepaRG_HMGCS2: Life Technologies and Expression Analysis (LTEA) Assay for 3-Hydroxy-3-Methylglutaryl-CoA Synthase 2 (HMGCS2) using HepaRG (AID 2283504)
Method in brief: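 HepaRG, plated 48 h then switched to serum-free induction media; cmpd 8-pt, max 100 uM, 1/2-log, 0.5% DMSO, n=2, 48 h. HMGCS2 mRNA by Fluidigm TaqMan qRT-PCR, ACTB/GAPDH/POLR2A norm; bidirectional fit vs DMSO.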

[20] = read-out: HGF (gene 3082); assay: LTEA_HepaRG_HGF: Life Technologies and Expression Analysis (LTEA) Assay for Hepatocyte Growth Facto (HGF) using HepaRG (AID 2283505)
Method in brief: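 Read-out is HGF transcript level by qRT-PCR, normalized to three housekeeping genes, fitted bidirectionally against 0.5% DMSO vehicle. Human HepaRG cells received test chemicals for 48 h at up to 100 uM.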

Sequence of Cytochrome P450 3A4 (Homo sapiens) (P08684 whole entry, looked up): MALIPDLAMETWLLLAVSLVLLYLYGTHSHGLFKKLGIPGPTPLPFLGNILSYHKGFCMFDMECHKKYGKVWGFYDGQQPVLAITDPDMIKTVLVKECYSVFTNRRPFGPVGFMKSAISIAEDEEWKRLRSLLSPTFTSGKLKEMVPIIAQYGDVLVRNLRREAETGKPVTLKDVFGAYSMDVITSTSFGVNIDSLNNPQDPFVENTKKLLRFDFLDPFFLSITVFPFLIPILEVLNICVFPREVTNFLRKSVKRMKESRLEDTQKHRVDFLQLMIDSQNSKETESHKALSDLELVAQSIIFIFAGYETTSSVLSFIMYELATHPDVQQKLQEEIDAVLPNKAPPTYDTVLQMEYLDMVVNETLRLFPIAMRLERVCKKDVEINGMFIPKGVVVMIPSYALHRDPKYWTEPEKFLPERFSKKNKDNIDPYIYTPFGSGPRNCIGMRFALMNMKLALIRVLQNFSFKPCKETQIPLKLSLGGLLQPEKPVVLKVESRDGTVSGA
Sequence of Hypoxia-inducible factor 1-alpha (Homo sapiens) (Q16665 whole entry, looked up): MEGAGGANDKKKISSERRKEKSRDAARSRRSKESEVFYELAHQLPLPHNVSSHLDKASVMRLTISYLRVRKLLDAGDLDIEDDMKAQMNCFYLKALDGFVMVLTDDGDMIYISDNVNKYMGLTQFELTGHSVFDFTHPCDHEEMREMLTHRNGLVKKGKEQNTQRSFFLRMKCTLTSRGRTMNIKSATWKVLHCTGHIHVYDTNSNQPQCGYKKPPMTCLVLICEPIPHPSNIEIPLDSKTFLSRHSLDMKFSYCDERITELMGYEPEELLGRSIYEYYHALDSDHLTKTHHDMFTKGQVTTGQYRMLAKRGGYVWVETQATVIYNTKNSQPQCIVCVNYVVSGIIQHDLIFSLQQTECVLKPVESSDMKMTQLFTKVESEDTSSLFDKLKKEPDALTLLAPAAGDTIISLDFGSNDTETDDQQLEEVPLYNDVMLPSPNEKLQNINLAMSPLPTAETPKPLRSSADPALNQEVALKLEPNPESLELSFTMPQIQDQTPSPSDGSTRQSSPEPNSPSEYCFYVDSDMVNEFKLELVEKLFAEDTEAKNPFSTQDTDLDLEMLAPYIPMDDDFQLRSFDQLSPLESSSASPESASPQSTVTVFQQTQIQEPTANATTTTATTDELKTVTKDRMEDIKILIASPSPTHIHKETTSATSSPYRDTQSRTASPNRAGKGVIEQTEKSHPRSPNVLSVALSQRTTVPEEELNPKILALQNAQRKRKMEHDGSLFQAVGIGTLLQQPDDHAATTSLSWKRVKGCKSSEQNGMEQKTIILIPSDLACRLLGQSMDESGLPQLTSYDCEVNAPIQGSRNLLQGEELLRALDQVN
Sequence of Cytochrome P450 3A7 (Homo sapiens) (P24462 whole entry, looked up): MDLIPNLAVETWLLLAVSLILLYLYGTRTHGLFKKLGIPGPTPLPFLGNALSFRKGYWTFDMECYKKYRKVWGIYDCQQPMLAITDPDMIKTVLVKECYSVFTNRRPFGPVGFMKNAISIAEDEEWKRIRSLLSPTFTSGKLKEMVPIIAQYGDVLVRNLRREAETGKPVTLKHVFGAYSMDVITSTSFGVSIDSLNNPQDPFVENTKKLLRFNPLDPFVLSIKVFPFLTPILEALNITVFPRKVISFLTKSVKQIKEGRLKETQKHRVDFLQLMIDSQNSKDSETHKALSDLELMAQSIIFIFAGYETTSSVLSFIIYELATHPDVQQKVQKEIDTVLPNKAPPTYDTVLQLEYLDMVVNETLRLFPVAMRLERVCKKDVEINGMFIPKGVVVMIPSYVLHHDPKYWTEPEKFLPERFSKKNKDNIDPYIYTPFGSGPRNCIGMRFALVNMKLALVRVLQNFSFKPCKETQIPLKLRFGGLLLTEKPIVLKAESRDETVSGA

O=[N+]([O-])C(Br)(CO)CO
outcome [1]: inactive
outcome [2]: inactive
outcome [3]: inactive
outcome [4]: inactive
outcome [5]: inactive
outcome [6]: inactive
outcome [7]: inactive
outcome [8]: inactive
outcome [9]: inactive
outcome [10]: inactive
outcome [11]: inactive
outcome [12]: inactive
outcome [13]: inactive
outcome [14]: inactive
outcome [15]: inactive
outcome [16]: inactive
outcome [17]: inactive
outcome [18]: inactive
outcome [19]: inactive
outcome [20]: inactive

COC(=O)c1ccccc1N
outcome [1]: inactive
outcome [2]: inactive
outcome [3]: inactive
outcome [4]: inactive
outcome [5]: inactive
outcome [6]: inactive
outcome [7]: inactive
outcome [8]: inactive
outcome [9]: inactive
outcome [10]: inactive
outcome [11]: inactive
outcome [12]: inactive
outcome [13]: inactive
outcome [14]: inactive
outcome [15]: inactive
outcome [16]: inactive
outcome [17]: inactive
outcome [18]: inactive
outcome [19]: inactive
outcome [20]: inactive

Clc1ccc(C(c2ccc(Cl)cc2)C(Cl)Cl)cc1
AC50 [1]: 50 µM (active)
AC50 [2]: 10 µM (active)
outcome [3]: inactive
outcome [4]: inactive
outcome [5]: inactive
outcome [6]: inactive
AC50 [7]: 9.55 µM (active)
AC50 [8]: 29.7 µM (active)
AC50 [9]: 54.7 µM (active)
AC50 [10]: 22.4 µM (active)
AC50 [11]: 22.5 µM (active)
outcome [12]: inactive
outcome [13]: inactive
outcome [14]: inactive
outcome [15]: inactive
outcome [16]: inactive
outcome [17]: inactive
outcome [18]: inactive
outcome [19]: inactive
outcome [20]: inactive
